# From the supplement of paper PMC8728848
# Only a selection was taken, and the strongest signals are over-represented in it overall.
# Assays:
# Assay in all cases: glycan array binding signal (z-score within array); higher = stronger binding
# Conditions in all cases: glycan notation: IUPAC condensed, linker removed
# [1] = target: Fuc(a1-2)Gal(b1-3)GalNAc(b1-4)[Neu5Ac(a2-3)]Gal(b1-4)Glc
# In short: (§1)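 Glycan array binding is given as a within-array Z-score, which can be read as non-binding when negative. The arrays, 3228 of them, came from the Consortium for Functional Glycomics database and were retained only where the protein sequence was available. Z-scores were averaged across arrays of the same protein sequence at different concentrations or buffers and across linkers.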
# [2] = target: Fuc(a1-2)Gal(b1-3)[Fuc(a1-4)]GlcNAc
# In short: as §1
# [3] = target: Fuc(a1-2)Gal(b1-4)GlcNAc(b1-2)[Fuc(a1-2)Gal(b1-4)GlcNAc(b1-4)]Man(a1-3)[Fuc(a1-2)Gal(b1-4)GlcNAc(b1-2)Man(a1-6)]Man(b1-4)GlcNAc(b1-4)GlcNAc
# In short: as §1
# [4] = target: Fuc(a1-2)Gal(b1-4)[Fuc(a1-3)]GlcNAc(b1-3)Gal(b1-4)[Fuc(a1-3)]GlcNAc
# In short: as §1
# [5] = target: Fuc(a1-2)Gal3S(b1-4)GlcNAc
# In short: as §1
# [6] = target: Fuc(a1-2)[Gal(a1-3)]Gal(b1-4)[Fuc(a1-3)]GlcNAc(b1-3)GalNAc
# In short: as §1
# [7] = target: Fuc(a1-2)[GalNAc(a1-3)]Gal(b1-3)GlcNAc(b1-2)Man(a1-3)[Fuc(a1-2)[GalNAc(a1-3)]Gal(b1-3)GlcNAc(b1-2)Man(a1-6)]Man(b1-4)GlcNAc(b1-4)[Fuc(a1-6)]GlcNAc
# In short: as §1
# Gal(a1-2)Gal = target: Gal(a1-2)Gal
# In short: as §1
# [8] = target: Gal(a1-3)Gal(b1-3)[Fuc(a1-4)]GlcNAc(b1-2)Man(a1-3)[Gal(a1-3)Gal(b1-3)[Fuc(a1-4)]GlcNAc(b1-2)Man(a1-6)]Man(b1-4)GlcNAc(b1-4)GlcNAc
# In short: as §1
# Gal(a1-3)Gal(b1-4)GlcNAc = target: Gal(a1-3)Gal(b1-4)GlcNAc
# In short: as §1
# Gal(a1-4)Gal(b1-4)GlcNAc = target: Gal(a1-4)Gal(b1-4)GlcNAc
# In short: as §1
# [9] = target: Gal(b1-3)GlcNAc(b1-2)Man(a1-3)[GlcNAc(b1-4)][Gal(b1-3)GlcNAc(b1-2)Man(a1-6)]Man(b1-4)GlcNAc(b1-4)GlcNAc
# In short: as §1
# [10] = target: Gal(b1-3)GlcNAc(b1-3)Gal(b1-4)[Fuc(a1-3)]GlcNAc
# In short: as §1
# [11] = target: Gal(b1-4)GlcNAc(b1-2)Man(a1-6)[GlcNAc(b1-2)Man(a1-3)]Man(b1-4)GlcNAc(b1-4)GlcNAc
# In short: as §1
# [12] = target: Gal(b1-4)GlcNAc(b1-3)Gal(b1-4)GlcNAc(b1-2)[Gal(b1-4)GlcNAc(b1-3)Gal(b1-4)GlcNAc(b1-6)]Man(a1-6)[Gal(b1-4)GlcNAc(b1-3)Gal(b1-4)GlcNAc(b1-2)Man(a1-3)]Man(b1-4)GlcNAc(b1-4)GlcNAc
# In short: as §1
# [13] = target: Gal(b1-4)GlcNAc(b1-3)Gal(b1-4)GlcNAc(b1-3)Gal(b1-4)GlcNAc(b1-3)Gal(b1-4)GlcNAc(b1-2)Man(a1-3)[Gal(b1-4)GlcNAc(b1-3)Gal(b1-4)GlcNAc(b1-3)Gal(b1-4)GlcNAc(b1-3)Gal(b1-4)GlcNAc(b1-2)Man(a1-6)]Man(b1-4)GlcNAc(b1-4)[Fuc(a1-6)]GlcNAc
# In short: as §1
# [14] = target: Gal(b1-4)GlcNAc(b1-3)Gal(b1-4)GlcNAc(b1-3)Gal(b1-4)GlcNAc(b1-3)Gal(b1-4)GlcNAc(b1-3)Gal(b1-4)GlcNAc(b1-2)Man(a1-3)[Gal(b1-4)GlcNAc(b1-3)Gal(b1-4)GlcNAc(b1-3)Gal(b1-4)GlcNAc(b1-3)Gal(b1-4)GlcNAc(b1-3)Gal(b1-4)GlcNAc(b1-2)Man(a1-6)]Man(b1-4)GlcNAc(b1-4)[Fuc(a1-6)]GlcNAc
# In short: as §1
# [15] = target: Gal(b1-4)GlcNAc(b1-3)Gal(b1-4)GlcNAc(b1-3)Gal(b1-4)GlcNAc(b1-3)Gal(b1-4)GlcNAc(b1-3)Gal(b1-4)GlcNAc(b1-2)[Gal(b1-4)GlcNAc(b1-3)Gal(b1-4)GlcNAc(b1-3)Gal(b1-4)GlcNAc(b1-3)Gal(b1-4)GlcNAc(b1-3)Gal(b1-4)GlcNAc(b1-6)]Man(a1-6)[Gal(b1-4)GlcNAc(b1-3)Gal(b1-4)GlcNAc(b1-3)Gal(b1-4)GlcNAc(b1-3)Gal(b1-4)GlcNAc(b1-3)Gal(b1-4)GlcNAc(b1-2)Man(a1-3)]Man(b1-4)GlcNAc(b1-4)[Fuc(a1-6)]GlcNAc
# In short: as §1
# [16] = target: Gal(b1-4)GlcNAc(b1-6)GalNAc
# In short: as §1
# Gal(b1-4)GlcNAc6P = target: Gal(b1-4)GlcNAc6P
# In short: as §1
# Gal3S(b1-3)GalNAc = target: Gal3S(b1-3)GalNAc
# In short: as §1
# [17] = target: GalNAc(a1-3)GalNAc(b1-3)Gal(a1-4)Gal(b1-4)Glc
# In short: as §1
# [18] = target: GalNAc(b1-4)GlcNAc(b1-2)Man(a1-3)[GalNAc(b1-4)GlcNAc(b1-2)Man(a1-6)]Man(b1-4)GlcNAc(b1-4)GlcNAc
# In short: as §1
# GalNAc3S(b1-4)GlcNAc3S = target: GalNAc3S(b1-4)GlcNAc3S
# In short: as §1
# Glc(a1-6)Glc(a1-6)Glc = target: Glc(a1-6)Glc(a1-6)Glc
# In short: as §1
# Glc(b1-4)Glc = target: Glc(b1-4)Glc
# In short: as §1
# [19] = target: GlcNAc(a1-4)Gal(b1-4)GlcNAc(b1-3)Gal(b1-4)GlcNAc
# In short: as §1
# [20] = target: GlcNAc(a1-4)Gal(b1-4)GlcNAc(b1-3)Gal(b1-4)GlcNAc(b1-3)Gal(b1-4)GlcNAc
# In short: as §1
# [21] = target: GlcNAc(b1-3)Gal(b1-4)GlcNAc(b1-3)Gal(b1-4)GlcNAc(b1-2)Man(a1-3)[GlcNAc(b1-3)Gal(b1-4)GlcNAc(b1-3)Gal(b1-4)GlcNAc(b1-2)Man(a1-6)]Man(b1-4)GlcNAc(b1-4)[Fuc(a1-6)]GlcNAc
# In short: as §1
# [22] = target: GlcNAc(b1-3)Gal(b1-4)GlcNAc(b1-3)Gal(b1-4)GlcNAc(b1-3)Gal(b1-4)GlcNAc(b1-3)Gal(b1-4)GlcNAc(b1-2)Man(a1-3)[GlcNAc(b1-3)Gal(b1-4)GlcNAc(b1-3)Gal(b1-4)GlcNAc(b1-3)Gal(b1-4)GlcNAc(b1-3)Gal(b1-4)GlcNAc(b1-2)Man(a1-6)]Man(b1-4)GlcNAc(b1-4)GlcNAc
# In short: as §1
# GlcNAc(b1-3)Man = target: GlcNAc(b1-3)Man
# In short: as §1
# [23] = target: GlcNAc(b1-6)Gal(b1-4)GlcNAc
# In short: as §1
# Kdn(a2-3)Gal(b1-4)Glc = target: Kdn(a2-3)Gal(b1-4)Glc
# In short: as §1
# Kdn(a2-3)Gal(b1-4)GlcNAc = target: Kdn(a2-3)Gal(b1-4)GlcNAc
# In short: as §1
# [24] = target: Man(a1-3)[Man(a1-6)]Man(b1-4)GlcNAc(b1-4)GlcNAc
# In short: as §1
# Man(b1-4)GlcNAc = target: Man(b1-4)GlcNAc
# In short: as §1
# Neu5Ac(a2-3)Gal = target: Neu5Ac(a2-3)Gal
# In short: as §1
# [25] = target: Neu5Ac(a2-3)Gal(b1-3)[Fuc(a1-4)]GlcNAc
# In short: as §1
# [26] = target: Neu5Ac(a2-3)Gal(b1-3)[Fuc(a1-4)]GlcNAc(b1-3)Gal(b1-3)[Fuc(a1-4)]GlcNAc
# In short: as §1
# [27] = target: Neu5Ac(a2-3)Gal(b1-3)[GlcNAc(b1-6)]GalNAc
# In short: as §1
# [28] = target: Neu5Ac(a2-3)Gal(b1-4)GlcNAc
# In short: as §1
# [29] = target: Neu5Ac(a2-3)Gal(b1-4)GlcNAc(b1-6)[Neu5Ac(a2-3)Gal(b1-3)]GalNAc
# In short: as §1
# [30] = target: Neu5Ac(a2-6)Gal(b1-4)GlcNAc(b1-2)Man(a1-3)[Neu5Ac(a2-6)Gal(b1-4)GlcNAc(b1-2)Man(a1-6)]Man(b1-4)GlcNAc(b1-4)[Fuc(a1-6)]GlcNAc
# In short: as §1
# [31] = target: Neu5Ac(a2-6)Gal(b1-4)GlcNAc(b1-2)Man(a1-6)[GlcNAc(b1-2)Man(a1-3)]Man(b1-4)GlcNAc(b1-4)GlcNAc
# In short: as §1
# [32] = target: Neu5Ac(a2-6)Gal(b1-4)GlcNAc(b1-3)Gal(b1-4)GlcNAc(b1-2)Man(a1-3)[Neu5Ac(a2-6)Gal(b1-4)GlcNAc(b1-3)Gal(b1-4)GlcNAc(b1-2)Man(a1-6)]GalNAc
# In short: as §1
# [33] = target: Neu5Ac(a2-6)Gal(b1-4)GlcNAc(b1-3)Gal(b1-4)GlcNAc(b1-6)[Gal(b1-3)]GalNAc
# In short: as §1
# [34] = target: Neu5Ac(a2-8)Neu5Ac(a2-8)Neu5Ac
# In short: as §1
# [35] = target: Neu5Ac9Ac(a2-3)Gal(b1-3)GlcNAc
# In short: as §1
# [36] = target: Neu5Gc(a2-3)Gal(b1-4)GlcNAc
# In short: as §1
# [37] = target: Neu5Gc(a2-6)Gal(b1-4)GlcNAc
# In short: as §1
binder,measurement,setting,value
"LICBM33A (Lactococcus lactis), Q9CE94 (protein) MKKLLTGLLVAAGLLSVSLLIKTDTVSAHGYVQSPPARGYQGQLDSQSLGWTAAFNIYGNVISNPQSLEAPKGFPECGPADGRIASANGGLGQIGDFVLDNQTSSRWKKTSISTGSNIFTWKYTAPHKTTKWHYYMTKTGWDQNAPLKHSELELIGTINHDGSPATNNLSHTINIPTDRSGYHIVLAVWDVADTSNAFYNVIDINVNNKNASSQVFGPFL",glycan array binding signal (z-score),[1],-0.276
same,glycan array binding signal (z-score),[2],-0.377
same,glycan array binding signal (z-score),[3],6.68
same,glycan array binding signal (z-score),[4],-0.587
same,glycan array binding signal (z-score),[5],3.62
same,glycan array binding signal (z-score),[6],-1.52
same,glycan array binding signal (z-score),[7],-0.211
same,glycan array binding signal (z-score),Gal(a1-2)Gal,-0.28
same,glycan array binding signal (z-score),[8],-0.268
same,glycan array binding signal (z-score),Gal(a1-3)Gal(b1-4)GlcNAc,-0.436
same,glycan array binding signal (z-score),Gal(a1-4)Gal(b1-4)GlcNAc,0.111
same,glycan array binding signal (z-score),[9],-0.473
same,glycan array binding signal (z-score),[10],-0.324
same,glycan array binding signal (z-score),[11],-0.512
same,glycan array binding signal (z-score),[12],0.114
same,glycan array binding signal (z-score),[13],4.11
same,glycan array binding signal (z-score),[14],6.2
same,glycan array binding signal (z-score),[15],6.18
same,glycan array binding signal (z-score),[16],-0.959
same,glycan array binding signal (z-score),Gal(b1-4)GlcNAc6P,0.236
same,glycan array binding signal (z-score),Gal3S(b1-3)GalNAc,-0.215
same,glycan array binding signal (z-score),[17],-0.96
same,glycan array binding signal (z-score),[18],-0.578
same,glycan array binding signal (z-score),GalNAc3S(b1-4)GlcNAc3S,-0.284
same,glycan array binding signal (z-score),Glc(a1-6)Glc(a1-6)Glc,0.839
same,glycan array binding signal (z-score),Glc(b1-4)Glc,-0.321
same,glycan array binding signal (z-score),[19],-0.4
same,glycan array binding signal (z-score),[20],-0.457
same,glycan array binding signal (z-score),[21],-0.307
same,glycan array binding signal (z-score),[22],4.98
same,glycan array binding signal (z-score),GlcNAc(b1-3)Man,0.023
same,glycan array binding signal (z-score),[23],-0.043
same,glycan array binding signal (z-score),Kdn(a2-3)Gal(b1-4)Glc,0.82
same,glycan array binding signal (z-score),Kdn(a2-3)Gal(b1-4)GlcNAc,-0.667
same,glycan array binding signal (z-score),[24],0.527
same,glycan array binding signal (z-score),Man(b1-4)GlcNAc,-0.147
same,glycan array binding signal (z-score),Neu5Ac(a2-3)Gal,0.406
same,glycan array binding signal (z-score),[25],3.52
same,glycan array binding signal (z-score),[26],3.37
same,glycan array binding signal (z-score),[27],1.55
same,glycan array binding signal (z-score),[28],0.435
same,glycan array binding signal (z-score),[29],-0.471
same,glycan array binding signal (z-score),[30],4.31
same,glycan array binding signal (z-score),[31],4.26
same,glycan array binding signal (z-score),[32],4.82
same,glycan array binding signal (z-score),[33],-0.512
same,glycan array binding signal (z-score),[34],-0.117
same,glycan array binding signal (z-score),[35],0.017
same,glycan array binding signal (z-score),[36],-0.141
same,glycan array binding signal (z-score),[37],-0.606
